# Measurements: PubChem BioAssay AID588726 (The Scripps Research Institute Molecular Screening Center, 2011)
# Out of some 360,000 compounds screened, about 8,200 (2.3%) were called active. Shown is part of a subset that was picked to be rich in actives. Values without a mark were called inactive. Cut-off read from the data, not from the text of the source: active = inhibition above about 27%; inactive = the rest.
# Target: Fructose-bisphosphate aldolase (Mycobacterium tuberculosis (strain ATCC 25618 / H37Rv)) (UniProt P9WQA3)
# Assay: Mtb FBA enzyme inhibitors, primary screen, biochemical, fluorescence, strain H37Rv (AID 588726);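 note: 0% = vehicle and 100% = reference inhibitor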
# Conditions: purified M. tuberculosis FBA, fluorescence read-out, at 1 µM, hits give high values
# Sequence of Fructose-bisphosphate aldolase (Mycobacterium tuberculosis (strain ATCC 25618 / H37Rv)) (P9WQA3 whole entry, looked up): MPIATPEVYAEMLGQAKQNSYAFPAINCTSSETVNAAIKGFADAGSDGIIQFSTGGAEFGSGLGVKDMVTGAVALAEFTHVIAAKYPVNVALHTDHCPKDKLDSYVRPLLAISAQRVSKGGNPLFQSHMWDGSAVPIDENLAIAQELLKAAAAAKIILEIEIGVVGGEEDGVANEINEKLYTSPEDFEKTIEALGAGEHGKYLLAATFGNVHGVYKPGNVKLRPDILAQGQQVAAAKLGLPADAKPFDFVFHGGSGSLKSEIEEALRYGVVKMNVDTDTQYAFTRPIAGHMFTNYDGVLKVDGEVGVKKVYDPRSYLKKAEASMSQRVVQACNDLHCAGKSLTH
row,SMILES,inhibition
1,COc1ccc(/C=N/NC(=O)C(C)N(c2ccc(OC)cc2)S(C)(=O)=O)cc1 (stereo not drawn),-1.16%
2,C/C(=N\NC(=S)NC(C)C)c1ccc(C(C)(C)C)cc1,2.12%
3,CCOC(=O)c1cc2cc(-c3c(C(=O)OCC)oc4cc(O)cc(O)c4c3=O)ccc2o1,0.2%
4,COC(=O)c1ccccc1NC(=O)C1CC(=O)N(c2ccc(OC)cc2)C1 (stereo not drawn),2.12%
5,COc1cc2c(cc1OC)C(C)N(S(=O)(=O)c1cnc(Cl)c(Cl)c1)CC2 (stereo not drawn),-4.46%
6,O=C1OCCN1C(=O)[C@H]1[C@H](c2ccccc2)C(c2ccc(F)cc2)=NN1c1ccccc1,11%
7,O=S(=O)(c1ccc(Cl)s1)N1CCC2(CC1)OCCO2,0.69%
8,CCCn1nc2cc(C(=O)NCc3ccccc3)ccc2c1OCC,57.5% (active)
9,CC(=O)Nc1cccc(-c2ccnc3c2CC(C)(C(=O)NCc2ccccc2)O3)c1 (stereo not drawn),1.41%
10,O=C(CC[C@H]1O[C@@H](n2ccc(=O)[nH]c2=O)[C@H](O)[C@@H]1O)N[C@H](Cc1ccccc1)C(=O)NCc1ccco1,1.72%
11,O=C(Nc1ccc(N2CCN(C(=O)c3ccccc3)CC2)c(Cl)c1)c1cccnc1,-4.3%
12,COc1ccc(N2CCN(C(=S)Nc3ccc(S(N)(=O)=O)cc3)CC2)cc1,-1.46%
13,CN(CC(=O)NCCc1ccccn1)S(=O)(=O)c1ccc(Cl)cc1,-1.58%
14,Cc1ccc(-c2ccnc3nc(Sc4ncc(C(F)(F)F)cc4Cl)nn23)cc1,25.2%
15,COc1cccc(-c2coc3cc4oc(=O)c(CC(=O)O)c(C)c4cc23)c1,6.49%
16,CC(CN1CCOCC1)OC(=O)c1ccc(C(C)(C)C)cc1 (stereo not drawn),-5.4%
17,CCCN(C(=O)CSc1nnnn1C)c1c(N)n(Cc2ccccc2)c(=O)[nH]c1=O,9.36%
18,CC(=O)N(CN1C(=O)C2C3C=CC(C3)C2C1=O)c1cccc(Cl)c1 (stereo not drawn),-0.27%
19,CNc1cncc(-c2ccc(NS(C)(=O)=O)cc2)n1,174% (active)
20,COc1ccc(CCNC(=O)C2CC3Cn4c(nc5cc(C)c(C)cc54)C3N2C)cc1 (stereo not drawn),1.06%
21,COc1ccc(CNC(=O)CN(C(=O)c2csnn2)c2cnc3ccccc3c2)cc1,3.6%
22,CCC(=O)c1ccc(OCC(=O)OCC(=O)N2CCc3ccccc3C2)cc1,6.24%
23,CCC(C)N(C(=O)Cn1nc(C)c([N+](=O)[O-])c1C)C1CCS(=O)(=O)C1 (stereo not drawn),1.23%
24,Cc1ccnc(NC(=O)C2CCN(S(=O)(=O)c3c(C)c(C)cc(C)c3C)CC2)c1,1.99%

row,SMILES,inhibition
1,CC(C)n1c(-c2cccs2)nc2ccccc21,32.3% (active)
2,CCCNC(=O)c1c(N)n(-c2ccc(S(N)(=O)=O)cc2)c2nc3ccccc3nc12,102% (active)
3,C[C@H]1CN([C@@H](C)CO)C(=O)CCCn2nncc2CO[C@@H]1CN(C)S(=O)(=O)c1cccc(C#N)c1,1.03%
4,Fc1ccc(N2N=C(c3cccs3)CC2c2ccco2)c(F)c1 (stereo not drawn),102% (active)
5,CCCN(C(=O)CSc1nnc(N)s1)c1c(N)n(Cc2ccccc2)c(=O)[nH]c1=O,48.3% (active)
6,CC(CO)NCC12CC3CC(CC(C3)C1)C2 (stereo not drawn),-1.08%
7,O=C1CC2(CCCCC2)Oc2ccc(OCC(=O)N3CCOCC3)cc21,49.5% (active)
8,O=C(COc1ccc(-c2ccccc2)cc1)NN=C1CCCC1,4.25%
9,CC(=O)C(C)n1cnc2scc(-c3ccc(C)cc3)c2c1=O (stereo not drawn),-0.72%
10,CCc1cc(=O)oc2c(C)c(OCC(=O)N3CC[C@@]4(O)CCCC[C@H]4C3)ccc12,36.8% (active)
11,CCN(CC(=O)Nc1c(F)cccc1F)C(=O)c1cnc(C)cn1,2.56%
12,Cc1nc2ccc(S(=O)(=O)NCC(=O)O)cc2s1,0.49%
13,CC1(C)Cc2c(sc(NC(=O)C(=O)N3CCOCC3)c2C#N)CO1,1.66%
14,Cc1ccccc1NC(=O)COc1cccc2c1CCNC2=O,0.77%
15,CCC(C)n1[nH]c(=O)c2c(C)cc(C)nc21 (stereo not drawn),2.95%
16,CCc1c(C)c2ccc(OC3CCCCC3=O)cc2oc1=O (stereo not drawn),90.5% (active)
17,CC1CCCC(NC(=O)c2cc(-c3ccncc3)nc3ccccc23)C1C (stereo not drawn),4%
18,CC(C)C(=O)Nc1oc(-c2ccccc2)cc1C#N,1.2%
19,O=C(NCc1ccco1)c1cccc(-c2ccc3nncn3c2)c1,-0.68%
20,COc1ccc(C(=O)/C=C/Nc2ccccn2)cc1,4.41%
21,COc1cccc(C(=O)N/N=C(\C)c2cccc(NC(=O)c3ccc(F)cc3)c2)c1OC,-1.27%
22,CCOC(=O)C1CCCN(C(=O)CSc2nnc3nc(C)cc(C)n23)C1 (stereo not drawn),7.69%
23,COc1ccccc1C(=O)NCC(=O)NCCSc1ccc(Br)cc1,-1.16%
24,Cc1cc(-c2ccccc2)nc(N2CCC(C(=O)NC34CC5CC(CC(C5)C3)C4)CC2)n1,170% (active)

row,SMILES,inhibition
1,O=C(COc1ccc2c3c(c(=O)oc2c1)CCCC3)NCC(O)c1ccccc1 (stereo not drawn),15.8%
2,Cc1cc(C(=O)NNC(=O)c2cccc(S(=O)(=O)N3CCOCC3)c2)c2ccccc2n1,-2.38%
3,O=C(Cc1ccccc1[N+](=O)[O-])N1CCN(Cc2ccc3c(c2)OCO3)CC1,0.16%
4,Cc1cc(=O)oc2c3c(cc(OCC(=O)NCC(O)c4ccccc4)c12)OC(C)(C)CC3 (stereo not drawn),49.2% (active)
5,CC(C)n1c(CN2CCN(Cc3ccccc3)CC2)nc2ccccc21,3.41%
6,C=C(C)Cn1c(C)cc(C)c(S(=O)(=O)c2ccccc2C)c1=O,-0.53%
7,COc1cccc(C(=O)OCc2cc(=O)oc3c(C)c(C)ccc23)c1OC,2.59%
8,CN1CCc2c(sc3c2c(NCc2ccco2)nc2nnnn23)C1,37.5% (active)
9,COc1ccc(-c2cc(C)nc3nc(N)nn23)cc1,124% (active)
10,Cc1ccc2nc(NCCCNC(=O)c3cnccn3)c(C#N)cc2c1,22.9%
11,CC(C)CN1CCNC(=O)C1CC(=O)N(C)CC1CCOCC1 (stereo not drawn),91.2% (active)
12,O=C(COc1ccc2c(c1)CCC2)N1CCN(c2ccc(F)cc2)CC1,-1.29%
13,CCN(CC)CCC(c1ccc2c(c1)OCO2)c1c(OC)cc(OC)c2c(-c3ccccc3)cc(=O)oc12 (stereo not drawn),4.6%
14,N#CC1=C(N)Oc2[nH]c(=S)[nH]c(=O)c2C12C(=O)Nc1ccccc12 (stereo not drawn),126% (active)
15,Cc1ccccc1C(=O)N1CCC(C(=O)Nc2ccc(S(=O)(=O)N(C)C(C)C)cc2)CC1,1.27%
16,COCCNS(=O)(=O)c1cc(Br)ccc1OC,0.54%
17,CCOC(=O)C1CCN(C(=O)COc2cccc3ccccc23)CC1,-4.37%
18,COc1cc(CN2CCCN(C)CC2)c([N+](=O)[O-])cc1OC,2.5%
19,Cc1cc(OCC(=O)NCC(O)c2ccccc2)c2c(C)c(C)c(=O)oc2c1 (stereo not drawn),66.1% (active)
20,CC(C)=NN1C(=O)c2ccccc2NC1(C)C,36.7% (active)
21,COc1ccc(CNC(=O)COc2ccccc2C(=O)c2cnn(-c3ccccc3)c2)cc1OC,6.29%
22,COc1ccccc1CN(C)C(=O)c1cc2ccccc2o1,2.4%
23,O=S1(=O)CCOC[C@H](Cc2ccccc2)N1Cc1ccccc1Br,-3.56%
24,O=C(N/N=C/c1cccc([N+](=O)[O-])c1)C1CC(=O)N(c2ccc(Br)cc2)C1 (stereo not drawn),2.78%

row,SMILES,inhibition
1,O=C(OC1CCOC1=O)c1ccc(-c2nc3ccccc3s2)s1 (stereo not drawn),36.7% (active)
2,CSCC[C@H](NC(=O)N1CCn2c1nc1ccccc12)C(=O)NC1CCCCC1,-1.03%
3,C=CCOc1c2ccc(C(=O)N(CC)c3ccc(OC)cc3)cc2nn1C,17.6%
4,Cc1nc(-c2ccccc2)cn2c1nc1ccccc12,119% (active)
5,Cc1c(CCC(=O)O)c(=O)oc2c(C)c(OCc3ccccc3Cl)ccc12,5.47%
6,COc1ccc(C(=O)Nc2ccc(C(=O)NCC3CCCO3)cc2)c(OC)c1OC (stereo not drawn),-1.55%
7,Cc1cccc(NC(=O)COc2ccc(Br)cc2C)n1,2.29%
8,FC(F)Oc1ccccc1C1CC(c2ccc(Br)s2)Nc2ncnn21 (stereo not drawn),1.95%
9,O=C(COc1cc(Cl)c(Cl)cc1Cl)NC(=O)NC1CCCC1,5.04%
10,Cc1cc(=O)oc(C)c1C(=O)NC1CC(C)(C)NC(C)(C)C1,0.07%
11,Cn1c(=O)n(C)c(=O)n(CC(=O)N2CCCCC2)c1=O,-2.14%
12,O=C1CC2(CCN(C(=O)COc3ccc(F)cc3)CC2)Oc2ccccc21,6.06%
13,COc1ccccc1CNC(=O)Cn1c(=O)oc2cc(Cl)ccc21,-1.01%
14,Cc1cc(=O)[nH]c(SCc2ccc(Cl)cc2)n1,0.44%
15,O=c1cc(C(F)(F)F)[nH]c(=O)n1C1CCCCC1,-0.44%
16,COc1ccc(CC(N)c2csc(NC(=O)Nc3ccc(C(C)C)cc3)n2)cc1 (stereo not drawn),-1.36%
17,COc1ccc(-c2cc3ccc(OCc4nn[nH]n4)cc3oc2=O)cc1,"734% [above what the read-out allows, likely interference] (active)"
18,Cc1ccc(S(=O)(=O)Nc2nc(N)n(-c3ccccc3)n2)cc1,-1.75%
19,CC(C)(C)c1ccc(C(=O)NCCn2c(N)c(C#N)c3nc4ccccc4nc32)cc1,144% (active)
20,O=C1NC(c2ccccc2)Oc2ccccc21 (stereo not drawn),6.04%
21,CCOC(=O)C1CCN(C(=O)Cc2c(C(=O)O)[nH]c3ccccc23)CC1,3.52%
